From PubChem BioAssay
IkB signaling: IkB pathway inhibition in ABC-DLBCL cells; ABC-DLBCL IkBa-CBG/CBR dual luciferase ratio, 4 h; response scale: scaled: untreated 0%, proteasome inhibitor 100%; Potency, µM (top dose mostly 57.1 µM); 0.04% of 110,000 active; AID 445; active = well fitted curve in the direction sought with a large enough effect in the signal ratio, not every such curve was filed as active; inconclusive = small, poorly fitted or top-dose-only effect, or a change in a side signal; the % refers to the signal ratio;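 also: the direction sought is a rising ratio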
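In this assay, an IκBα–CBG68 fusion accumulates when IKK-driven degradation is blocked; native CBR normalizes for cell number. OCI-Ly3 cells were treated 4 h with compound and doxycycline, then green and red light read after Chroma-Glo addition.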
p53ts 39C tox: p53ts cell cytotoxicity, nonpermissive temperature. H1299-p53A138V viability at 39C, ATP luminescence, 24 h. Potency, µM (doses to about 46.1 µM), actives largely listed as cytotoxic. 1.5% of 130,000 active. AID 902; also: nearly all actives have a fitted effect of over 55% in size
p53ts 32C tox: cytotoxicity in p53ts cells at permissive temperature; H1299-p53A138V at 32C, ATP luminescence viability, 24 h; Potency, µM (titrated, usually from 46.1 µM), most hits filed as cytotoxic; 0.93% of 130,000 active; also: nearly all actives have a fitted effect of over 55% in size
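Cells: H1299 p53ts (A138V), 600/well, pre-incubated 16–30 h at 37C. Cpd up to 46 uM, 24 h, 32C. Readout: ATPlite luminescence, 20 min RT. Normalization: DMSO vs tamoxifen 100 uM. AC50 by Hill equation.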
Imprint erasure: induces erasure of genomic imprints in mouse ES cells. mouse ES Peg3-LacZ reporter, beta-gal luminescence, 40 h. Potency, µM (titrated, usually from 60.7 µM), usual class: activators. 0.02% of 110,000 active. AID 1948
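Each well holds 300 Peg3LacZ-Neo (maternal) female ES cells incubated 40 h at 37C, 5% CO2. LacZ is measured by BetaGlo luminescence, with AC50 and maximum efficacy derived from dose-response curves.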
Hits are given with their value; 0 = inactive; ? = inconclusive; - = no result given; [ ] = another dose, or the depositor's remark. Most compounds without a hit are left out; they make up all but 1.6% or so of the library. Unless noted, calls follow the shape of the dose curve; as a rule, active = well fitted curve in the direction sought with a large enough effect; inconclusive = small, poorly fitted or top-dose-only effect, or another doubt; inactive = no such curve, though single readings can be large; an effect the other way counts as inactive or inconclusive.

SMILES	IkB signaling	p53ts 39C tox	p53ts 32C tox	Imprint erasure
Cc1ccc(Cl)cc1-n1ncc2c(N3CCCCCC3)ncnc21	?	?	0	0[10.9 µM]
CN(C)c1ccc(C(=O)Nc2nc3c(s2)CCCC3)cc1	?	?	?	0
COc1ccccc1N1CCN(C(=O)CSc2nc(-c3ccc(C(C)C)cc3)no2)CC1	?	?	7.94µM	0[10.9 µM]
Cc1ccccc1C1CC(=O)Oc2ccc(O)cc21 (configuration not stated)	-	-	-	0
c1ccc(Oc2nc(NC3CCCCC3)c3[nH]cnc3n2)cc1	-	-	-	0
CC1CCN(c2ccc(-c3cccc(NS(=O)(=O)c4cccs4)c3)nn2)CC1	?	3.16µM	10µM	0[10.9 µM]
O=c1c2ccccc2cnn1-c1nc2ccccc2s1	?	1µM	0.794µM	0
c1ccc(-c2ccc(-c3ccc(C4=NCCN4)cc3)o2)cc1	0[11.4 µM]	0[9.22 µM]	0[9.22 µM]	0[10.9 µM]
Cc1ccnc(NC(=O)/C=C/c2cccs2)c1	-	7.08µM	-	-
Oc1ccccc1-c1cc(-c2ccc3c(c2)OCCO3)n[nH]1	?	?	12.6µM	0
COc1cccc(C(=O)Nc2nc3c(s2)CCCC3)c1	?	12.6µM	10µM	0[10.9 µM]
COc1ccc(S(=O)(=O)Nc2cccc(-c3ccc(N4CCC(C)CC4)nn3)c2)cc1OC	?	2.5µM	3.2µM	0[10.9 µM]
CN1CCN(Cc2cc(COCc3ccccc3)c3cccnc3c2O)CC1	0	5µM	0	0
COc1ccc(NC(=O)c2ccc3c(=O)n4nc(Nc5ccccc5C)sc4nc3c2)cc1	0	0	0	0[10.9 µM]
N=C1S/C(=C\c2ccc(-c3cccc(Cl)c3)o2)C(=O)N1c1nccs1	-	0	-	-
Cc1ccc(-n2c(=O)c3ccc(C(=O)NCc4ccco4)cc3n(Cc3ccccc3Cl)c2=O)cc1	0	0	0	0[10.9 µM]
O=C1c2c(O)ccc([N+](=O)[O-])c2C(=O)c2c([N+](=O)[O-])ccc(O)c21	?	15.8µM	0[1.84 µM]	0
CCc1nc2ccccc2n1CCCCOc1ccc(Cl)cc1	0	0	0	0[10.9 µM]
CCCCC(CC)CNC(=O)c1ccc(Cn2c(=O)[nH]c3cc(OC)c(OC)cc3c2=O)cc1 (configuration not stated)	?	3.98µM	?	0[10.9 µM]
COc1ccc(CCNC(=O)Cn2c(=O)c3cccn3c3ccccc32)cc1OC	?	16µM	0	0[10.9 µM]
Cc1ccc(-c2cc3c(nn2)-c2ccccc2C3=O)cc1	?	0.398µM	0.501µM	0
CCCCOCc1cc(CN2CCN(c3cccc(Cl)c3)CC2)c(O)c2ncccc12	0	0	0	0[10.9 µM]
Cc1ccc(-n2ncc3c(N4CCCCC4)ncnc32)cc1	?	1.58µM	1.58µM	0[10.9 µM]
CCOC(=O)C1(Nc2nccs2)Sc2ccccc2NC1=O (configuration not stated)	0	0	0	0
COC(=O)c1c(SCC(=O)Nc2cc(OC)cc(OC)c2)[nH]c2ccc(C)cc2c1=O	?	5.01µM	0	0[10.9 µM]
SMILES	IkB signaling	p53ts 39C tox	p53ts 32C tox	Imprint erasure
COc1ccc(C2C(=O)c3ccccc3C2=O)cc1	-	12.6µM	10µM	0
CC(C)c1ccc(-c2noc(SCC(=O)N3CCN(c4ccccc4F)CC3)n2)cc1	0	6.31µM	?	0[10.9 µM]
Cc1ccnc(NC(c2cc(C)ccc2O)c2ccc3cccnc3c2O)c1 (configuration not stated)	?	12.6µM	?	0[10.9 µM]
CCc1ccc(C(=O)CC2(O)C(=O)N(Cc3ccc(C)cc3)c3ccccc32)cc1 (configuration not stated)	?	?	0	0[10.9 µM]
COc1ccc(-n2c(=O)c3ccc(C(=O)NCc4ccc(C)cc4)cc3n(CC(=O)Nc3ccc(C)cc3)c2=O)cc1	0	5.01µM	?	0[10.9 µM]
COc1ccc(CNC(=O)c2cc(-c3cccc(OC)c3)on2)cc1	0	0	0	0
Cc1ccc(OCCSc2nc(-c3ccccc3C)nc3cc(=O)[nH]n23)cc1Cl	?	25.1µM	0	0[10.9 µM]
OC[C@@H]1O[C@@H](n2cnc3cncnc32)[C@@H](O)[C@H]1O	0	0	0	-
O=C(CSc1cn(CC(=O)N2CCCC2)c2ccccc12)Nc1ccc(Cl)cc1	?	12.6µM	0	0[10.9 µM]
O=C1[C@@H]2C=CC=CC2=NC(=S)N1CCN1CCC(=C(c2ccc(F)cc2)c2ccc(F)cc2)CC1	0	0	0	-
Cc1cc(C)c2c(NC(=O)c3ccccc3Cl)c(C(=O)NCc3ccc(Cl)cc3)sc2n1	0	2.51µM	?	0[10.9 µM]
O=C(Nc1sc2c(c1C(=O)O)CCCCC2)c1ccco1	?	13µM	13µM	0
C#CCn1c(/C=C/c2ccc(Cl)cc2)nc2ccccc21	?	3.2µM	4µM	0[10.9 µM]
COc1ccc(NC(=O)c2ccc3c(=O)n4nc(Nc5ccccc5C)sc4nc3c2)cc1Cl	?	7.94µM	10µM	0[10.9 µM]
CC(C)OCCCNC(=O)CSc1c2c(nc3ccc(Cl)cc13)CCCC2	?	?	12.6µM	0[10.9 µM]
COc1ccc(-n2c(=O)c3ccc(C(=O)NCc4ccc(C)cc4)cc3n(CC(=O)Nc3ccc(F)cc3)c2=O)cc1	?	10µM	0	0[10.9 µM]
Cc1cccc(-n2ncc3c(N4CCCC4)ncnc32)c1	0	5.01µM	3.16µM	0
Cc1cccc(NC(=O)CSc2n[nH]c(-c3ccncc3)n2)c1	0	0	0	0
C=CC(C1=CC(=O)C(OC)=CC1=O)c1ccccc1 (configuration not stated)	-	0	13µM	0
CCCOCc1cc(CN2CCN(c3cccc(Cl)c3)CC2)c(O)c2ncccc12	0	16µM	0	0[10.9 µM]
C[C@@H]1CC2(OC[C@]3(C)O[C@H]23)O[C@H]2C[C@@]3(C)[C@@H]4CC[C@H]5C(C)(C)C(O[C@@H]6OC[C@@H](O)[C@H](O)[C@H]6O)CC[C@@]56C[C@@]46CC[C@]3(C)[C@@H]12 (some centres not stated)	0	0	0[1.84 µM]	0
CCOc1ccc(-c2cc(C(=O)N3CCN(C)CC3)c3ccccc3n2)cc1	0	3.98µM	2.51µM	0
CCn1cc(SCC(=O)NCc2ccc3c(c2)OCO3)c2ccccc21	?	5.01µM	5.01µM	0
CCOC(=O)OCC1OC(c2ccccc2)C=CC1Oc1ccc2oc(=O)cc(C)c2c1 (configuration not stated)	-	0[9.22 µM]	0[9.22 µM]	-
Cc1cc2ccc(OC(=O)c3ccc(N=C(N)N)cc3)cc2oc1=O	0[11.4 µM]	0[9.22 µM]	0[9.22 µM]	0[10.9 µM]
O=C(Cn1c(=O)n(-c2ccccc2)c(=O)c2ccc(C(=O)NCc3ccc4c(c3)OCO4)cc21)Nc1ccc(Br)cc1	0	0	0	0[10.9 µM]
Oc1c(CN2CCc3ccccc3C2)cc(Cl)c2cccnc12	?	4µM	13µM	0
O=C(N/N=C1\CCc2ccccc21)c1ccccc1O	-	4.47µM	-	-
Cc1csc2nc(COC(=O)c3ccc(NC(=O)c4ccccc4Br)cc3)cc(=O)n12	?	0	0	0[10.9 µM]
CCOc1ccc(-c2cc(C(=O)NCc3ccc(C)cc3)c3ccccc3n2)cc1	0	0	0	0[10.9 µM]
